Inconclusive results are not listed. A call without a number means that no potency is given here. The source made the active and inactive calls. The call rests on the fitted dose curve; in most records, active means well fitted curve in the direction sought with a large enough effect; inconclusive means small, poorly fitted or top-dose-only effect, or another doubt; inactive means no such curve, though single readings can be large; an effect the other way counts as inactive or inconclusive.
Columns and labels:
[1] = molecular target: Guanine nucleotide-binding protein G(i) subunit alpha-1 (Homo sapiens) (UniProt P63096); test: qHTS Assay for Inhibitors of RGS12 GoLoco Motif Activity (Green Fluorophore) (AID 879); further: potency means the concentration at half of the fitted maximal effect
Procedure, shortened: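 Fluorescence polarization assay: 50 nM Gαi1 with 10 nM FITC-labeled RGS12 GoLoco peptide in 10 mM Tris pH 7.5, 150 mM NaCl, 0.1 mM GDP, 0.05% NP40, 10 min at room temperature with compound.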

[2] = Cellular Toxicity (caspase-3) H-4-II-E (AID 663);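 further: cells exposed to compound for 16 hr before readout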
Procedure, shortened: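 Apoptosis induction is scored as increased luminescence from caspase 3/7 substrate cleavage in rat hepatoma H-4-II-E cells exposed to compound for 16 hr. Activity is scaled between DMSO and 100 uM tamoxifen.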

[3] = Cellular Toxicity (caspase-3) Hek293 (AID 664);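 further: cells exposed to compound for 16 h at 37 °C before readout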
Procedure, shortened: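 HEK293 cells in complete medium treated 16 h at 37 °C, then Caspase-Glo 3/7 luminescence read after 20 min at room temperature. Normalized to DMSO and 100 uM tamoxifen; AC50 from Hill fit of concentration-response.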

[4] = Cellular Toxicity (caspase-3) N2a (AID 665);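 further: compound exposure lasted 16 h at 37 °C before readout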
Procedure, shortened: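 Mouse N2a neuroblastoma cells, 1500 per well, treated 16 h at 37 °C in complete medium; caspase-3/7 activity by Caspase-Glo luminescence after 1 h. Normalized to DMSO and 10 uM staurosporine; AC50 from Hill fits.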

[5] = Cellular Toxicity (caspase-3) NIH 3T3 (AID 666);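 further: caspase signal read after 16 h compound exposure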
Procedure, shortened: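 Mouse NIH 3T3 fibroblasts (1000/well) treated 16 h at 37 C; caspase-3/7 activity measured by Caspase-Glo 3/7 luminescence after 20 min. Normalized to DMSO and 100 uM tamoxifen; AC50 from Hill fits.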

[6] = Cellular Toxicity (caspase-3) Renal Proximal Tubule (AID 667);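 further: cells exposed to compound for 16 hours at 37 °C before detection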
Procedure, shortened: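 AC50 derived by standard Hill fit of concentration-response data, normalized between DMSO basal and 10 uM staurosporine as 100% stimulation. Cells: primary rat kidney proximal tubule, 16 h treatment at 37 °C.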

[7] = molecular target: Cytochrome P450 3A4 (Homo sapiens) (UniProt P08684); test: qHTS Assay for Activators of Cytochrome P450 3A4 (AID 885); further: nearly all actives have a fitted effect of over 65% in size
Procedure, shortened: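 Steps: enzyme/substrate mix dispensed; compound added, 10 min RT; NADPH regeneration solution added, 60 min RT; luciferin detection buffer stops reaction; 20 min later luminescence measured.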

[8] = molecular target: Cytochrome P450 2D6 (Homo sapiens) (UniProt P10635); test: qHTS Assay for Inhibitors and Substrates of Cytochrome P450 2D6 (AID 891); further: nearly all actives have a fitted effect of over 60% in size; further: potency means the concentration at half of the fitted maximal effect
Procedure, shortened: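 Human CYP2D6 (5 nM) with 30 uM Luciferin-ME EGE (at Km) in 100 mM KPO4, compound preincubated 10 min, then NADPH regeneration system for 60 min at room temperature. Luciferin read by luminescence; normalized to 1.43 uM quinidine.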

[9] = molecular target: Cytochrome P450 3A4 (Homo sapiens) (UniProt P08684); test: qHTS Assay for Inhibitors and Substrates of Cytochrome P450 3A4 (AID 884); further: series mostly up to about 57 µM; nearly all actives have a fitted effect of over 50% in size
Procedure, shortened: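 20 nM human CYP3A4 with 25 uM Luciferin-PPXE (at KM) in 200 mM KPO4, preincubated 10 min with compound; NADPH regeneration started a 60 min RT reaction. Luciferin detected by luminescence, normalized to 57 uM ketoconazole as full inhibition.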

[10] = molecular target: Cytochrome P450 2C9 (Homo sapiens) (UniProt P11712); test: qHTS Assay for Inhibitors and Substrates of Cytochrome P450 2C9 (AID 883); further: nearly all actives have a fitted effect of over 60% in size; further: potency means the concentration at half of the fitted maximal effect
Procedure, shortened: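 Inhibition of CYP2C9 is scored as loss of luminescence, with 57uM sulphaphenazole defining 100% inhibition. Substrate Luciferin-H is used at 100uM, equal to its KM; enzyme at 10nM in 25mM KPO4, 60 min at 37C with NADPH regeneration.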

Guanine nucleotide-binding protein G(i) subunit alpha-1 (Homo sapiens), sequence (P63096 whole entry, looked up): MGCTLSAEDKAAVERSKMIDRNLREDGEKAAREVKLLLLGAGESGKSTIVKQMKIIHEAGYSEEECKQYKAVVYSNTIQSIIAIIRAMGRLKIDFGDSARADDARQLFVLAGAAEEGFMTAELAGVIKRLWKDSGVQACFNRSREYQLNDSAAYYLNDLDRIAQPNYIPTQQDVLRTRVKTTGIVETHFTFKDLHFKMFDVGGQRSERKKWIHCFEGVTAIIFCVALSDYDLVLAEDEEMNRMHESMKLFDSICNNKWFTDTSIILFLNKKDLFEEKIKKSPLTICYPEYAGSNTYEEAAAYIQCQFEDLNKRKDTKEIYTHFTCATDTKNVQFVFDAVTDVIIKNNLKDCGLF
Cytochrome P450 2C9 (Homo sapiens), sequence (P11712 whole entry, looked up): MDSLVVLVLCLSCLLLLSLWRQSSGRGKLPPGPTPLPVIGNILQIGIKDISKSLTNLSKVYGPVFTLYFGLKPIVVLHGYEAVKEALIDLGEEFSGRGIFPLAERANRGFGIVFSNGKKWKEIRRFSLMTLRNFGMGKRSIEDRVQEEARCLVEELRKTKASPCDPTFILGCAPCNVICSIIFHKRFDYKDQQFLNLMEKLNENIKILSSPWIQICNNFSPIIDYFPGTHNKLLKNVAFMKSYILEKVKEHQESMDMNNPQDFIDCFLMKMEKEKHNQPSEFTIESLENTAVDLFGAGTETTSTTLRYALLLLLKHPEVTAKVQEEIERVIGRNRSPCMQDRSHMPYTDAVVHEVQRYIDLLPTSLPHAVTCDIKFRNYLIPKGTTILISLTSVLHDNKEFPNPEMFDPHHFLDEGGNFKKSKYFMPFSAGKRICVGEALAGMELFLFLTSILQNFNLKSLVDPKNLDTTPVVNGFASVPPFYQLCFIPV
Cytochrome P450 3A4 (Homo sapiens), sequence (P08684 whole entry, looked up): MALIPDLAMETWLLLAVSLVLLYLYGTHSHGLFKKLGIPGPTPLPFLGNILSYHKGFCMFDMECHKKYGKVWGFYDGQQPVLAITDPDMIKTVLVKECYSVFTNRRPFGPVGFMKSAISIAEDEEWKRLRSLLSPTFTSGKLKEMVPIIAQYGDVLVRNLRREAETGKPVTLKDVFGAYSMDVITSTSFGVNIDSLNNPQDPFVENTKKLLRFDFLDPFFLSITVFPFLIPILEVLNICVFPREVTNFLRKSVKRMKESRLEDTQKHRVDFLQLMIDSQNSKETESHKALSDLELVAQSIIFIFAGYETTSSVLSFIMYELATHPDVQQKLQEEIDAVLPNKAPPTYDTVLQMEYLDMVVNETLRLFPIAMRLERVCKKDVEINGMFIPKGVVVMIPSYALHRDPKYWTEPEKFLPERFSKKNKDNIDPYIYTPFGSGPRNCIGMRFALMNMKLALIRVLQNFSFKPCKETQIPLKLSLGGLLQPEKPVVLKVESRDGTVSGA
Cytochrome P450 2D6 (Homo sapiens), sequence (P10635 whole entry, looked up): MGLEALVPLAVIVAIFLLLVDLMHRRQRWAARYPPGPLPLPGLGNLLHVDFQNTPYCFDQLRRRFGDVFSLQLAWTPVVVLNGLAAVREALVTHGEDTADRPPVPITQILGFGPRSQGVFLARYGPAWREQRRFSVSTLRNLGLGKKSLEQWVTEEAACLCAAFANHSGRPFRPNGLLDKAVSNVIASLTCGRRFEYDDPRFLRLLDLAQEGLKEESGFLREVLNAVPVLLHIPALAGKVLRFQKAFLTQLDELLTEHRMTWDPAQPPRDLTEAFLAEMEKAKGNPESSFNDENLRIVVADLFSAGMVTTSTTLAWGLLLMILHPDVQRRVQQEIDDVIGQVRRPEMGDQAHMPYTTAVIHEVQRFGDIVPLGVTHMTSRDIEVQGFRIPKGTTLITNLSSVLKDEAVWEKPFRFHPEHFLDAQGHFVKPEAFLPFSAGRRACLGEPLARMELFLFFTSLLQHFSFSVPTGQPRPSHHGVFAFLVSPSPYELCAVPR

CCCCCCCCCCCCCCC[C@H](O)[C@H](N)CO
Potency [1]: inactive

Cn1c(=O)c2[nH]c(-c3ccc(S(=O)(=O)O)cc3)nc2n(C)c1=O
Potency [1]: inactive

CCCC(=O)NCCc1c2n(c3ccc(OC)cc13)CCCc1ccccc1-2
Potency [1]: inactive

Cc1ccc2c(c1)C(N1CCN(C)CC1)=Nc1cccnc1N2
Potency [1]: inactive

N=C(N)c1ccccc1
Potency [1]: inactive

COc1ccccc1N1CCN(CCN(C(=O)c2ccc(F)cc2)c2ccccn2)CC1
Potency [1]: inactive

O=c1cc(-c2ccccc2)[nH]c2nc(Cl)ccc12
Potency [1]: inactive

NS(=O)(=O)c1cccc2c1c([N+](=O)[O-])cc1nc(O)c(O)nc12
Potency [1]: inactive

CC[C@@H]1Cc2cc(O)ccc2C2=C1c1ccc(O)cc1C[C@H]2CC
Potency [1]: inactive

Nc1nc2[nH]c(=O)cnc2c(=O)[nH]1
Potency [1]: inactive

O=c1[nH]c2ccccc2c2ccccc12
Potency [1]: inactive

NOCC(=O)O
Potency [1]: inactive

O=C(O)C1CCNCC1
Potency [1]: inactive

C#CCn1c(=O)c2c(ncn2C)n(C)c1=O
Potency [1]: inactive

N[C@@H](CS(=O)O)C(=O)O
Potency [1]: inactive

COc1cc(CC(=O)O)ccc1O
Potency [1]: inactive

C/C(=C\c1ccc(C(=O)O)cc1)c1ccc2c(c1)C(C)(C)CCC2(C)C
Potency [1]: inactive

O=c1[nH]c(=O)c2nc3ccccc3nc2[nH]1
Potency [1]: inactive

C[N+](C)(C)CC=O
Potency [1]: inactive

NCCCNCCCCNCCCN
Potency [1]: inactive

O=c1ccc2c(OCCCCc3ccccc3)c3ccoc3cc2o1
Potency [1]: inactive

N[C@@H](Cc1c[nH]c2ccccc12)C(=O)O
Potency [1]: inactive

NC(=O)c1ccccc1
outcome [2]: inactive
outcome [3]: inactive
outcome [4]: inactive
outcome [5]: inactive
outcome [6]: inactive
Potency [1]: inactive
Potency [7]: inactive
Potency [8]: inactive

NC1(C(=O)O)CC1
Potency [1]: inactive

O=C(O)Cc1c[nH]c2ccc(O)cc12
Potency [1]: inactive

CC[N+](CC)(CC)CC(=O)Nc1c(C)cccc1C
Potency [1]: inactive

CC(=O)C(C)=O
outcome [2]: inactive
outcome [3]: inactive
outcome [4]: inactive
outcome [5]: inactive
outcome [6]: inactive
Potency [1]: inactive
Potency [9]: inactive
Potency [8]: inactive

CCCc1c(OCCCOc2ccc(OCC(=O)O)cc2)ccc(C(C)=O)c1O
Potency [1]: inactive

N#C/C(=C\c1ccc(O)c(O)c1)C(=O)NCCCNC(=O)/C(C#N)=C/c1ccc(O)c(O)c1
Potency [1]: inactive

O=c1oc(Cl)c(Cl)c2ccccc12
Potency [1]: inactive

N#Cc1cc2nc(O)c(O)nc2cc1[N+](=O)[O-]
Potency [1]: inactive

COc1ccc(-c2ccc(N)[n+](CCCC(=O)O)n2)cc1
Potency [1]: inactive

O=C(O)/C(=C/c1c(C(=O)O)[nH]c2cc(Cl)cc(Cl)c12)c1ccccc1
Potency [1]: inactive

C=CCn1c(=O)c2c(nc(-c3ccc(S(=O)(=O)O)cc3)n2C)n(C)c1=O
Potency [1]: inactive

Cc1cc2c(cc1Cl)N(C(=O)Nc1ccnc3ccccc13)CC2
Potency [1]: inactive

COc1ccc(C(=O)NCc2cccnc2)cc1C(=O)NCc1cccnc1
Potency [1]: inactive

CCN1C(=O)C=CC1=O
Potency [1]: inactive

O=C(O)C1=CCCN(CCON=C(c2ccccc2)c2ccccc2)C1
Potency [1]: inactive

C=CC[C@H](N)C(=O)O
Potency [1]: inactive
Potency [9]: inactive

COc1cc(CNC(=O)CCCCCCC(C)C)ccc1O
Potency [1]: inactive

CCCCCCCCCCCCCCSCC(=O)O
Potency [1]: inactive

Nn1nnc2ccccc21
Potency [1]: inactive

NC(N)=[N+]1CCc2ccccc2C1
Potency [1]: inactive

CCCCCCC/C=C\CCCCCCCCC(=O)O
Potency [1]: inactive

CCN(c1nc(N)c(C(=O)N=C(N)N)nc1Cl)C(C)C
Potency [1]: inactive

CC(N)=O
Potency [1]: inactive

Cn1c(=O)[nH]c2ncn(C)c2c1=O
Potency [1]: inactive
Potency [9]: inactive

Nc1nc2ccc(Cl)cc2c2nc(-c3ccco3)nn12
Potency [1]: inactive

CCCn1c(=O)c2[nH]c(-c3ccc(S(=O)(=O)O)cc3)nc2n(CCC)c1=O
Potency [1]: inactive

CC(C)NC[C@H](O)COc1ccc(CC(N)=O)cc1
Potency [1]: inactive

O=C(O)C1=CCCNC1
Potency [1]: inactive
Potency [9]: inactive

NCCS(=O)O
Potency [1]: inactive
Potency [10]: inactive
Potency [8]: inactive

NCCCCN
Potency [1]: inactive
Potency [9]: inactive

N=C(N)c1ccc(N)cc1
Potency [1]: inactive

OC1(c2ccc(Cl)cc2)CCN(Cc2c[nH]c3ccccc23)CC1
Potency [1]: inactive

Cc1nc(N=Nc2ccc(S(=O)(=O)O)cc2S(=O)(=O)O)c(COP(=O)(O)O)c(C=O)c1O
Potency [1]: inactive

CCC(=O)N1CCN(C(=O)c2ccccc2)CC1
Potency [1]: inactive

O=C(O)c1cc(=O)cc(C(=O)O)[nH]1
Potency [1]: inactive

CN[C@H](CC(=O)O)C(=O)O
Potency [1]: inactive
Potency [10]: inactive
Potency [9]: inactive
Potency [8]: inactive

O=C(O)C1=CC(=C(c2ccc(O)c(C(=O)O)c2)c2ccc(O)c(C(=O)O)c2)C=CC1=O
Potency [1]: 15.8 µM (active)
Potency [9]: inactive

CC(=O)NNC(=O)N1Cc2ccccc2Oc2ccc(Cl)cc21
Potency [1]: inactive
Potency [10]: inactive
Potency [7]: inactive
Potency [8]: 6.31 µM (active)

NCCCCN=C(N)N
Potency [1]: inactive

O=C1Nc2ccc(I)cc2/C1=C/c1cc(Br)c(O)c(Br)c1
Potency [1]: inactive

Cn1ccnc1
Potency [1]: inactive

NCCNS(=O)(=O)c1cccc2c(Cl)cccc12
Potency [1]: inactive

N=C(N)c1ccc(OCCCCCOc2ccc(C(=N)N)cc2)cc1 (tested in a mixture with another compound)
Potency [1]: inactive

COc1ccccc1N1CCN(CCCNc2c(C)c(=O)n(C)c(=O)n2C)CC1
Potency [1]: inactive

COC(=O)[C@H](NC(=O)c1cc(-c2ccccc2)nc2ccccc12)c1ccccc1
Potency [1]: inactive

CC(=O)N[C@@H](Cc1c[nH]c2ccccc12)C(=O)OCc1cc(C(F)(F)F)cc(C(F)(F)F)c1
Potency [1]: inactive
Potency [10]: 12.6 µM (active)

CCN(CC)CCOC(=O)c1cc(Cl)c(N)cc1OC
Potency [1]: inactive
Potency [10]: inactive
Potency [9]: inactive
Potency [7]: inactive

— PubChem BioAssay (NCATS)
